Each structure is given as a SMILES string. Out of some 390,000 compounds screened, about 2,600 (0.67%) were called active. The sample as a whole holds a higher share of actives than the screen did. A number with no mark means an inactive call.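 The calls were made as follows: active = mean inhibition of replicates at least 50% and at least half of replicates each reaching 50%; inconclusive = half or more replicates reach 50% but mean below 50%; inactive = the rest.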

The experiment deals with Transforming acidic coiled-coil-containing protein 3 (Homo sapiens) (UniProt Q9Y6A5). Kind of experiment: inhibitors of ARNT PAS-B binding to TACC3 – biochemical, AlphaScreen, single concentration, primary screen (AID 623870).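 Also: 0% = complete ARNT plus TACC3 wells and 100% = ARNT alone without TACC3.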 Conditions: AlphaScreen His-ARNT PAS-B/GST-TACC3 binding, luminescence; at 9.99 µM; hits give high values; TACC3 fragment carries E629A point mutation. In general terms: Alpha assays give light when donor and acceptor beads are brought close together.
For `CCN(C(=O)Cc1nc(N)n[nH]1)C1(C(=O)Nc2ccccc2)CCCCC1`, the inhibition is 73.1% (active). Turning to `C[C@H]1CN([C@@H](C)CO)C(=O)c2cc(-c3ccccc3F)cnc2O[C@@H]1CN(C)C`, the inhibition was 6.21%. In the case of `Cc1ccc(S(=O)(=O)NCC[C@H]2CC[C@@H](NS(=O)(=O)c3ccccc3Cl)[C@H](CO)O2)cc1`, the inhibition is 2.36%. With `COc1ccc(NC(=O)O[C@@H](c2ccc(OCCO)cc2)[C@@H](C)CCO)cc1`, the inhibition was -10.6%. The result for `CN1C[C@H]2[C@@H](c3ccccc31)[C@@H](CO)N2C(=O)Nc1ccccc1` reads -0.471%; that for `COCC(=O)Nc1ccc2c(c1)OC[C@@H](C)N(C(=O)c1cnccn1)C[C@H](C)[C@H](OC)CN(C)C2=O`, -8.24%. The value for `CCS(=O)(=O)Nc1ccc2c(c1)C(=O)N(C)[C@@H]1CC[C@H](CC(=O)N[C@H]3CCN(Cc4ccccc4)C3)O[C@@H]1CO2` was 4.57%; that for `CO[C@@H]1CN(C)C(=O)c2cc(NC(=O)C3CC3)ccc2OC[C@@H](C)N(Cc2nccs2)C[C@@H]1C` was -5.42%. Regarding `C[C@@H]1CN([C@H](C)CO)C(=O)c2cccc(NS(=O)(=O)c3cccs3)c2O[C@@H]1CN(C)C(=O)Nc1cccc2ccccc12`, the inhibition was 26.7%. Regarding `CNC[C@@H]1Oc2ccc(NC(=O)C3CCCCC3)cc2CC(=O)N([C@@H](C)CO)C[C@H]1C`, the inhibition is -6.19%. Consider `C[C@@H]1CN([C@H](C)CO)C(=O)c2cc(C#CCN(C)C)cnc2O[C@@H]1CN(C)C(=O)Cc1cccnc1`, for which the inhibition was -0.97%. Turning to `CCCC(=O)Nc1ccc2c(c1)C(=O)N(C)C[C@@H](OC)[C@@H](C)CN(Cc1cncnc1)[C@@H](C)CO2`, the inhibition is -2.89%. With `CC[C@@H](C)[C@H](NC(=O)CCc1c(C)c2cc3c4c(oc3c(C)c2oc1=O)CCCC4)C(=O)O`, the inhibition is -0.229%. For the compound `O=C(C[C@@H]1C[C@@H]2c3cc(NC(=O)c4ccc5c(c4)OCO5)ccc3O[C@@H]2[C@@H](CO)O1)NCC1CC1`, the inhibition is -5.9%. The result for `CCOC(=O)N1CCN(C(=O)C(C)NC(=O)c2ccco2)CC1` (stereo not drawn) reads -22%; that for `Cc1ccc(NC(=O)CNCc2ccccn2)cc1S(=O)(=O)N(C)C`, 71% (active); that for `CC(C)CN(C(=O)COC(=O)c1ccc2ccccc2c1)c1c(N)n(Cc2ccccc2)c(=O)[nH]c1=O`, -0.235%.

Consider `CN(C)Cc1cn(CC[C@H]2CC[C@H](NS(=O)(=O)c3ccccc3)[C@@H](CO)O2)nn1`, for which the inhibition is -3.47%. On to `Cc1c(CC(=O)NCC(=O)NCC(=O)O)c(=O)oc2cc3oc4c(c3cc12)CCCC4`, for which the inhibition was 50.6% (active). In the case of `O=S(=O)(c1ccc(F)cc1)N1CCCCN2[C@H](CO)[C@@H](c3ccc(C#CC4CCCC4)cc3)[C@H]2C1`, the inhibition is 5.01%. Take `Cc1ccnc(NS(=O)(=O)c2ccc(NC(=O)c3ccc(S(=O)(=O)N4CCOCC4)cc3)cc2)n1`: the inhibition is -1.47%.

Regarding `C[C@@H]1CN([C@H](C)CO)S(=O)(=O)c2ccc(C#CCN(C)C)cc2O[C@@H]1CN(C)C(=O)CN(C)C`, the inhibition was -1.64%. As for `Oc1ccc(Br)cc1/C=N/Nc1ccccn1`, the inhibition was 44.2% (active).

The term inhibition denotes the drop in the measured response relative to a control, in per cent.

The values above are taken from PubChem BioAssay AID623870 (Broad Institute, 2012).
